We go through four compounds from PubChem BioAssay (NCI).

Each structure is given as a SMILES string. About 83,000 compounds went through this panel and 20% of them were active in at least one assay; those are over-represented in the sample as a whole.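 Negative percent growth values reflect cell death: -40 means 40% of the cells present at the start died, and -100 means all died.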 Unmarked numbers belong to inactive results. Activity calls are given as the source filed them. The calls were made as follows: active = growth percent below 10; inactive = the rest.

The assay deals with MDA-MB-468 breast. The assay is described as follows: NCI-60 one-dose screen, 48 h (100 = growth as untreated, 0 = no growth, -100 = all killed). The settings on record: 10 µM unless noted.
For the compound `Cc1ccc(-c2csc(N(C(=O)N3CCN(c4cc5c(cc4F)c(=O)c(C(=O)O)cn5C4CC4)CC3)c3ccccc3)n2)cc1`, the growth is -6.73% (active).
Then `CC1O[C@@H]2C[C@@](O)([C@H]1O)n1c3ccccc3c3c4c(c5c6ccccc6n2c5c31)C(=O)NC4=O` (some centres undefined), with 3.51% (active); and `OC[C@@H](O)C(O[C@@H]1O[C@H](CO)[C@H](O)[C@H](O)[C@H]1O)[C@H](O)[C@@H](O)CO` (some centres undefined), with 94.7%.
Then `NC(=S)N/N=C\c1nccc2c(C(F)(F)C(F)(F)C(F)(F)F)cccc12`, with -69.7% (active).
